Results as given in PubChem BioAssay.
The source made the active and inactive calls. Unless noted, no rule for the calls is given here.

How the values were obtained:
[1] = resazurin metabolic signal in HepG2 cells – cell-based, resazurin fluorescence, 24 h, PK04 Diversity Set, profiling panel (AID 1172); conditions: HepG2 viability, higher = more signal
[2] = budding yeast growth changes without added modifier – OD600, strain BY4716, 24 h, basal condition, primary screen (AID 1173); conditions: S. cerevisiae BY4716 growth, OD600, 24 h; higher = more signal, called active from +8 up or from −8 down
[3] = viability profiling in MM1S myeloma cells – cell-based, resazurin fluorescence, basal, 24 h, PK04 Diversity Set, profiling panel (AID 1174); conditions: higher = more signal, called active from +8 up or from −8 down;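 also: MM1S multiple myeloma cell line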
[4] = biological target: Dihydroorotate dehydrogenase (quinone), mitochondrial (Plasmodium falciparum (isolate 3D7)) (UniProt Q08210); assay: inhibition of P. falciparum DHODH – biochemical, C-terminal His tag, absorbance 600 nm, primary screen (AID 1175); conditions: PfDHODH enzyme, DCIP absorbance 600 nm; higher = more signal, called active from +8 up or from −8 down;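 also: recombinant parasite enzyme with a five histidine tag at its C terminus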
Chain of Dihydroorotate dehydrogenase (quinone), mitochondrial (Plasmodium falciparum (isolate 3D7)) (Q08210 whole entry, looked up): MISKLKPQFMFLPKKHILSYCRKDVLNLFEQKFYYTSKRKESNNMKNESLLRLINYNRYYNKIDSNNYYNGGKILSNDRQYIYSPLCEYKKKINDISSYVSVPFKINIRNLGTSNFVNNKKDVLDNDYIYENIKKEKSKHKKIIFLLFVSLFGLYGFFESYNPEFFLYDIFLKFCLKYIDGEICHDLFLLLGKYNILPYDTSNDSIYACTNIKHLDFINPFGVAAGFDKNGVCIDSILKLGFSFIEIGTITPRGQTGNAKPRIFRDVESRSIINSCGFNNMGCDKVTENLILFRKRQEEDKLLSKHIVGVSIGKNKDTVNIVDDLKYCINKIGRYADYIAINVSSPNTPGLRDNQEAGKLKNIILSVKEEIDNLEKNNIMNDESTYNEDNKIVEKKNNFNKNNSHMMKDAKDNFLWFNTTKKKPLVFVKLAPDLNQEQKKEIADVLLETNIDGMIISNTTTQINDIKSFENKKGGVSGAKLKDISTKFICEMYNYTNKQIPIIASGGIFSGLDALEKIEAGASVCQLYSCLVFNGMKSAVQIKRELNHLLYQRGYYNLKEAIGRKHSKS

[5] = growth modulation of vineyard yeast isolate – strain RM11-1a, OD600, basal, 24 h, primary screen (AID 1177);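 also: cultures grown under basal conditions with no added stressor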; conditions: S. cerevisiae RM11-1a growth, OD600, 24 h; higher = more signal, called active from +8 up or from −8 down
[6] = growth of efflux-deficient E. coli DRC39 – strain DRC39, OD650, 24 h, E. coli filamentation inducers, primary screen (AID 1178);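 also: growth measured as culture turbidity by optical density at 650 nm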; conditions: E. coli DRC39 acrAB, higher = more signal, called active from +8 up or from −8 down
[7] = growth of efflux-deficient E. coli DRC39 – strain DRC39, OD650, 48 h, E. coli filamentation inducers, primary screen (AID 1179);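 also: screen aims at cell division blockers that make cells filament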; conditions: E. coli DRC39 delta-acrAB growth, higher = more signal, called active from +8 up or from −8 down
[8] = viability profiling in RPMI8226 myeloma cells – cell-based, resazurin fluorescence, basal, 24 h, PK04 Diversity Set, profiling panel (AID 1180); conditions: higher = more signal;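 also: RPMI8826 multiple myeloma cell line at 5000 cells per well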
[9] = biological target: E3 ubiquitin-protein ligase XIAP (Homo sapiens) (UniProt P98170); assay: small molecules binding XIAP protein – biophysical, small-molecule microarray, fluorescence 635 nm, primary screen (AID 1181); conditions: higher = more signal;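 also: score merges 667 nm emission and signal to noise over triplicate slides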
Chain of E3 ubiquitin-protein ligase XIAP (Homo sapiens) (P98170 whole entry, looked up, the tested form may be a part): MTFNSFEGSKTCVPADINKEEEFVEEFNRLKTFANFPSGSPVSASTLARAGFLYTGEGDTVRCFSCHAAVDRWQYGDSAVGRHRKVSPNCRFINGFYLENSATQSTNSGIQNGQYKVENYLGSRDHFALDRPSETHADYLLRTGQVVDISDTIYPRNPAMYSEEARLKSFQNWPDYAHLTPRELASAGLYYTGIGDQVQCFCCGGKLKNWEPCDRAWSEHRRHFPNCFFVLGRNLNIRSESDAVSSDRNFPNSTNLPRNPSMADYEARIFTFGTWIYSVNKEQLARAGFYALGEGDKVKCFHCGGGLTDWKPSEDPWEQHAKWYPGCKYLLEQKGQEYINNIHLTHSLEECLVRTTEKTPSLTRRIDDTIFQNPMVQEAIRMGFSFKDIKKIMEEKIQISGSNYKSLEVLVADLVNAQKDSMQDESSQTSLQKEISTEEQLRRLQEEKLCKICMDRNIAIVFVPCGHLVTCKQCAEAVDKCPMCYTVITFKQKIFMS

[10] = test system: XIP peptide (Xip251-270) binding; assay: XIP fragment 251-270 binding compounds – biochemical, small-molecule microarray, fluorescence 635/667 nm, 0.1 µg/mL protein, primary screen (AID 1182); conditions: fluorescent protein binding, 635 nm, higher = more signal, called active from +8 up or from −8 down
XIP peptide (Xip251-270) = assay: compounds binding XIP fragment 251-270 – biochemical, small-molecule microarray, fluorescence 635/667 nm, 0.5 µg/mL protein, primary screen (AID 1183); conditions: fluorescence 635 nm, higher = more signal
[11] = blood-stage malaria parasite viability loss – strain 3D7, DAPI fluorescence, 100 nL, primary screen (AID 1184);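 also: parasites grown inside human red blood cells in medium with human serum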; conditions: P. falciparum 3D7 growth, 3 d, higher = more signal
[12] = biological target: Homeobox protein Hox-A13 (Mus musculus) (UniProt Q62424); assay: disruptors of Hoxa13 oligonucleotide interaction – biochemical, fluorescence polarization, labeled oligonucleotide, primary screen (AID 1185); conditions: Hoxa13:DNA binding, 15 min, higher = more signal, called active from +8 up or from −8 down
Chain of Homeobox protein Hox-A13 (Mus musculus) (Q62424 whole entry, looked up): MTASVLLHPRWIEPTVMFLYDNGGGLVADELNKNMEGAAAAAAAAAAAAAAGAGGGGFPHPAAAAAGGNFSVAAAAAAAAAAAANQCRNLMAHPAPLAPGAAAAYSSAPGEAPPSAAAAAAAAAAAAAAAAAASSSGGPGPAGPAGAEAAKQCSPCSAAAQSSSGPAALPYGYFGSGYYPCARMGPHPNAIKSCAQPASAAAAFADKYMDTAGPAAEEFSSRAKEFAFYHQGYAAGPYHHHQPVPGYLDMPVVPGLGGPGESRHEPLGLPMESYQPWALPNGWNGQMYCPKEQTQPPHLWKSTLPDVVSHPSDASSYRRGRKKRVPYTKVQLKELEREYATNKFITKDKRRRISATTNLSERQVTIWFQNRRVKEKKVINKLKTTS

[13] = blockers of DNA damage checkpoint Chk1 activation – imaging, HeLa, hydroxyurea, phospho-Chk1 antibody, percent positive cells, primary screen (AID 1186); conditions: hydroxyurea-induced phospho-Chk1 immunofluorescence imaging, higher = more signal
[14] = blockers of DNA damage checkpoint Chk1 activation – imaging, HeLa, hydroxyurea, phospho-Chk1 nuclear intensity, primary screen (AID 1187); conditions: hydroxyurea-induced phospho-Chk1 immunofluorescence imaging, higher = more signal

Compound | z-score [1] | z-score [2] | z-score [3] | composite z-score [4] | z-score [5] | z-score [6] | z-score [7] | z-score [8] | composite z-score [9] | composite z-score [10] | composite z-score (XIP peptide (Xip251-270)) | z-score [11] | z-score [12] | z-score [13] | z-score [14]
CO[C@H]1COC(=O)[C@@H](Cc2ccccc2)NC(=O)[C@@H](C)COC(=O)CC=C[C@@H]1C | 0.344 | -1.14 (inactive) | 1.1 (inactive) | 0.0602 (inactive) | -0.213 (inactive) | 1.24 (inactive) | 0.639 (inactive) | 0.763 | 0.785 | -0.404 (inactive) | 0.43 | -0.0923 | -0.866 (inactive) | – | –
CO[C@@H]1COC(=O)[C@@H]2CCCN2C(=O)CC=C[C@@H](C)[C@H](OC)COC(=O)[C@@H]2CCCN2C(=O)CC=C[C@H]1C | 0.929 | -1.45 (inactive) | 1.31 (inactive) | 0.319 (inactive) | -0.553 (inactive) | 1.65 (inactive) | 0.987 (inactive) | 0.0475 | -0.02 | 0.284 (inactive) | 0.352 | 0.583 | -0.507 (inactive) | – | –
COc1ccc(-c2ccccc2[C@@H]2N[C@H](C(=O)O)CC[C@H]2C)cc1 | 0.0637 | -0.611 (inactive) | 1.37 (inactive) | 0.577 (inactive) | 0.649 (inactive) | -0.892 (inactive) | 0.0279 (inactive) | 1.61 | -0.113 | 0.351 (inactive) | 0.0228 | -0.907 | 1.08 (inactive) | – | –
COc1ccc([Si](C)(C)[C@H]2[C@H](CC(=O)N3Cc4ccccc4C[C@H]3CO)O[C@@]3(C(=O)N(Cc4cccc(N5CCOC5=O)c4)c4ccccc43)[C@@H]2C)cc1 | -0.341 | -2.22 (inactive) | -1.71 (inactive) | -0.135 (inactive) | 0.446 (inactive) | 1.63 (inactive) | 0.856 (inactive) | -1.75 | 0.22 | 0.873 (inactive) | 0.625 | -1.55 | -3.02 (inactive) | -0.958 (inactive) | -0.191 (inactive)
CC(C)[Si]1(C(C)C)O[C@@H](c2ccccc2)c2cc(C3CC3)nc(-c3ccc(Oc4ccccc4)cc3)c21 | 1.08 | -0.225 (inactive) | 1.35 (inactive) | 0.967 (inactive) | 1.15 (inactive) | 1.3 (inactive) | 0.734 (inactive) | 0.688 | -0.267 | -0.732 (inactive) | -0.736 | -1.45 | 0.0985 (inactive) | -0.446 (inactive) | 0.661 (inactive)
C/C(=N\O)C(=O)NCCCCCNC(=O)OCc1ccccc1 | 1.09 | -2.13 (inactive) | -0.158 (inactive) | -0.4 (inactive) | -0.608 (inactive) | 2.59 (inactive) | 1.43 (inactive) | 0.73 | -0.258 | 0.759 (inactive) | 0.58 | 0.574 | -0.408 (inactive) | -0.103 (inactive) | -0.394 (inactive)
O=C1c2ccccc2[C@](Cc2ccccc2I)(C(=O)NCc2ccccc2)[C@H](c2ccc(CO)cc2)N1Cc1ccccc1C(F)(F)F | 0.716 | -0.712 (inactive) | 1.32 (inactive) | 0.309 (inactive) | 0.758 (inactive) | 0.0438 (inactive) | 0.0442 (inactive) | 1.21 | -0.17 | 0.696 (inactive) | -1.14 | -0.794 | -1.29 (inactive) | -0.361 (inactive) | -0.331 (inactive)
O=C(O)[C@@H]1Cc2c([nH]c3ccccc23)[C@@H](c2ccccc2)N1 | 0.326 | -0.949 (inactive) | 1.14 (inactive) | -0.36 (inactive) | -0.19 (inactive) | -0.266 (inactive) | 0.0747 (inactive) | 0.724 | -0.127 | 0.0176 (inactive) | 0.0822 | -0.421 | 0.969 (inactive) | – | –
O=C(CS)NCCCCCNC(=O)[C@H]1C[C@H]2C(=O)N3CCC[C@H]3C(=O)N2[C@H]1c1ccc(O)cc1 | 0.743 | -1.04 (inactive) | 0.613 (inactive) | -0.581 (inactive) | -0.881 (inactive) | 1.2 (inactive) | 1.34 (inactive) | 1.09 | -0.02 | 0.215 (inactive) | -1.02 | -0.0463 | -3.01 (inactive) | 0.23 (inactive) | 0.426 (inactive)
C=CCN1C(=O)[C@@]2(O[C@@H](CCn3cc([C@H](O)c4ccccc4)nn3)[C@H]([Si](C)(C)c3ccc(OC)cc3)[C@H]2C)c2cc(N3CCOC3=O)ccc21 | -0.555 | -1.5 (inactive) | -0.365 (inactive) | -1.47 (inactive) | -1.57 (inactive) | 1.41 (inactive) | 0.391 (inactive) | -1.24 | 0.076 | 0.0505 (inactive) | -0.52 | -2.71 | -4.69 (inactive) | -1.49 (inactive) | -1.43 (inactive)
